High-throughput results deposited in PubChem BioAssay by Broad Institute.
An excerpt weighted towards active compounds, which were near 2.1% of everything screened.
p53 PUMA act = mutant p53 pathway re-activators, primary screen, cell-based, SW480, luciferase, single point, HTS; 1.5% of 28,000 active; AID 624151, 2012; activation, % at 9.98 µM; SW480 PUMA-promoter luciferase, p53 mutant reactivation; in the data active = activation above about 52%
ID4 SMM = binders of human ID4 protein, primary screen, biochemical, small molecule microarray, single point; DNA-binding protein inhibitor ID-4 (Homo sapiens), P47928; Flag-ID4 binding, fluorescence F/B; calls only; 1.2% of 31,000 active; AID 624137, 2012; call rule not given here;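 also: a binder raises fluorescence above local background on the spot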
Target sequence (P47928 whole entry, looked up): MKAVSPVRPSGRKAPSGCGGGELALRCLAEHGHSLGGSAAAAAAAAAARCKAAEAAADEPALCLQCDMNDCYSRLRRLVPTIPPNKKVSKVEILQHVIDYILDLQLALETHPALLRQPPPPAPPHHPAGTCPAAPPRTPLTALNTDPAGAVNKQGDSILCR
STK33 kin inh = STK33 kinase inhibitors, primary screen, biochemical, luminescence, ADP-Glo, MBP substrate; 0.44% of 27,000 active; AID 2322, 2010; Serine/threonine-protein kinase 33 (Homo sapiens), Q9BYT3; inhibition, % at 12.5 µM; in the data active = inhibition above about 20%
Large screens that a line does not name were inactive.

Cc1ccc(S(=O)(=O)N[C@@H]2CCCN(Cc3ccc(OCCO)cc3)C2)cc1	ID4 SMM active (no result: p53 PUMA act, STK33 kin inh)
CC(=O)N[C@@H](Cc1c[nH]c2ccccc12)C(N)=O	none (no result: p53 PUMA act)
O=C(Cn1cnc2ccccc2c1=O)NCc1ccco1	none
C[C@@H]1CN([C@H](C)CO)C(=O)c2cc(NS(=O)(=O)c3ccccc3)ccc2O[C@@H](C)CCCCO[C@@H]1CN(C)Cc1ccccc1	none (no result: STK33 kin inh)
O=C(CSc1nc(-c2ccccc2)cc(=O)[nH]1)Nc1ccccc1	none
CN1C(=O)c2ccccc2NC(=O)/C1=C\c1ccccc1	none (no result: ID4 SMM)
COc1ccc(NC(=O)C(C)(C)Oc2ccc(Cl)cc2)c([N+](=O)[O-])c1	none
O=C(Nc1ccc(Cl)cc1)Nc1ccccc1C(=O)NCc1ccco1	p53 PUMA act 80
O=C(CCN1C(=O)c2ccccc2C1=O)Nc1cccc(O)c1	none
Nc1nnc(SCc2nc3ccccc3n2Cc2ccccc2)s1	none
CC(=O)Nc1ccccc1NC(=O)COc1ccc(Cl)cc1Cl	none
C[C@@H]1CN([C@@H](C)CO)C(=O)c2cc(NS(=O)(=O)c3cccs3)ccc2O[C@@H](C)CCCCO[C@H]1CN(C)C	none (no result: STK33 kin inh)
COc1ccc(-c2nc(Nc3nc(C)cc(C)n3)n[nH]2)cc1OC	p53 PUMA act 85, ID4 SMM active
O=C(CCCN1C(=O)c2ccccc2C1=O)Nc1ccc(Nc2ccccc2)cc1	p53 PUMA act 55
COC(=O)c1cccc(NC(=O)COc2ccc(I)cc2)c1	none
CN(C)c1ccc(/C=C2/C(=O)Nc3ccccc32)cc1	STK33 kin inh 34 (no result: ID4 SMM)
C[C@@H]1CN([C@H](C)CO)C(=O)Cc2cc(NC(=O)CCN3CCOCC3)ccc2O[C@@H]1CN(C)C(=O)Nc1ccc(C(F)(F)F)cc1	none (no result: p53 PUMA act, ID4 SMM)
Cc1ccccc1-c1cnc2c(c1)C(=O)N([C@H](C)CO)C[C@H](C)[C@H](CN(C)CC1CCOCC1)O2	none (no result: p53 PUMA act, STK33 kin inh)
C[C@H](CO)N1C[C@H](C)[C@H](CN(C)S(=O)(=O)c2ccccc2)Oc2ncc(-c3ccccc3)cc2C1=O	none
COc1ccc(S(=O)(=O)Nc2ccc3c(c2)C(=O)N([C@H](C)CO)C[C@H](C)[C@@H](CN(C)C(=O)c2ccncc2)OCCCC[C@@H](C)O3)cc1	none (no result: p53 PUMA act, ID4 SMM)
Cc1cc(C)nc(Nc2n[nH]c(-c3cccnc3)n2)n1	p53 PUMA act 74
CCn1c(SCC(=O)Nc2c(C)cccc2C)nnc1-c1cnccn1	ID4 SMM active
COc1c(C=O)c(O)cc2c1C(=O)c1ccccc1C2=O	STK33 kin inh 85
COc1cc(O)c2c(c1)O[C@@H](c1ccccc1)CC2=O	none (no result: p53 PUMA act, ID4 SMM)
C[C@@H]1CN([C@H](C)CO)C(=O)c2ccccc2-c2ccccc2CO[C@@H]1CN(C)Cc1ccccc1	none (no result: STK33 kin inh)
CS(=O)(=O)N1CCN(C(=S)NCc2ccco2)CC1	none
CNC[C@@H]1Oc2ccc(NC(=O)Cc3cn(C)c4ccccc34)cc2CC(=O)N([C@H](C)CO)C[C@@H]1C	none
O=C1Nc2ccccc2/C1=C\c1c(Cl)[nH]c2ccccc12	STK33 kin inh 29
Cc1cccc(OCC(=O)Nc2ccccc2CO)c1C	p53 PUMA act 69
O=C(C[C@@H]1C=C[C@H](NC(=O)C2CC2)[C@@H](CO)O1)NCc1ccccc1Cl	none (no result: p53 PUMA act, STK33 kin inh)
CC(=O)Nc1ccc(NC(=O)CCCN2C(=O)c3ccccc3C2=O)cc1	none
COC(=O)c1ccccc1NC(=O)c1ccc(COc2ccccc2)o1	p53 PUMA act 103
O=C(COc1ccc(Cl)cc1CO)Nc1ccccc1F	p53 PUMA act 128
O=C1Cc2c([nH]c3ccc(Br)cc23)-c2ccccc2N1	none (no result: p53 PUMA act, ID4 SMM)
COc1ccc(NC(=O)N(C)C[C@@H]2Oc3ccc(NC(=O)c4ccncc4)cc3C(=O)N([C@@H](C)CO)C[C@@H]2C)cc1	none (no result: p53 PUMA act, ID4 SMM)
C[C@@H]1CCCCO[C@@H](CN(C)S(=O)(=O)c2ccccc2)[C@@H](C)CN([C@H](C)CO)C(=O)c2cc(NC(=O)Nc3ccc(C(F)(F)F)cc3)ccc2O1	none (no result: p53 PUMA act, ID4 SMM)
O=C(Nc1ccccc1C(=O)NCCOc1ccccc1)c1ccccc1I	none
CC(=O)O[C@@H]1[C@@H](OC(=O)/C=C/c2ccccc2)[C@H](C)O[C@@H](O[C@H]2[C@@H]3C=CO[C@@H](O[C@@H]4O[C@H](CO)[C@@H](O)[C@H](O)[C@H]4O)[C@@H]3[C@@]3(CO)O[C@@H]23)[C@@H]1OC(C)=O	none (no result: p53 PUMA act)
CSc1ccccc1NC(=O)CN(c1ccc(Br)cc1)S(C)(=O)=O	none
O=C(CSc1nc(-c2ccccc2)cc(=O)[nH]1)NCC1CCCO1 (stereo unspecified)	ID4 SMM active
NC(=O)N1C(=O)C(C(=O)c2cccs2)c2cc(Cl)ccc21 (stereo unspecified)	none (no result: STK33 kin inh)
O=C(O)CCCCCCC(=O)Nc1ccc(C2OC(CSCCO)CC(c3ccccc3)O2)cc1 (stereo unspecified)	ID4 SMM active (no result: p53 PUMA act, STK33 kin inh)
